According to PubChem BioAssay AID651595 (National Center for Advancing Translational Sciences (NCATS), 2012):
Out of some 1,100 compounds screened, fewer than 10 were called active. Roughly 6% stayed inconclusive and do not appear here. Calls follow the shape of the dose curve; as a rule, active = well fitted cell-killing curve with a large enough effect; inconclusive = small, poorly fitted or top-dose-only effect; inactive = flat fitted curve, though single readings scatter. These entries were drawn from the full list.

Experiment: qHTS of Nrf2 Activators: Hit Validation in Cytotox Assay;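 also: compound exposure lasted 24 hours before the ATP readout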; as to activity change, negative = cytotoxicity: 0% is about no effect
Conditions: Cell viability counter-screen for Nrf2 activator hits; series mostly up to 46.1 µM; activity change, negative = cytotoxicity: at the top concentration
Text: Many diseases have some form of oxidative stress injury and ties to inflammation, causing a host of problems for the patient. The antioxidant response element (ARE) plays an important role in alleviating the harmful effects of oxidative stress. The antioxidant response element (ARE) is a transcriptional regulatory element involved in the activation of genes coding for a number of antioxidant proteins and detoxifying enzymes. These enzymes work in concert to protect tissues from oxidative insults and chemical toxicities in human hepatocytes and immune cells. The protective effects of ARE activation are primarily triggered through Nrf2 (NF-E2-related factor) binding to and activating AREs. It is known that Nrf2 controls the production of over 250 antioxidant and detoxification proteins (Hu et al., 2006), thereby protecting tissues by increasing cellular antioxidant content and suppressing inflammatory signaling pathways. The transcription factor Nrf2 is a central link between oxidative chemicals, such as phenolic antioxidants and electrophilic compounds, and the activation of ARE. Nrf2 levels are constitutively low as a consequence of its interaction with Keap1, which targets its degradation (Zipper and Mulcahy, 2002). Electrophiles react with key cysteine residues in Keap1, releasing Nrf2 and allowing its translocation to the nucleus. Once within the nucleus, Nrf2 complexes with coactivators such as p300, and binds to the AREs to induce gene transcription of cytoprotective enzymes, resulting in the prevention of toxicity. Activation of Nrf2 protects tissues by increasing cellular antioxidant content and suppressing inflammatory signaling pathways. Identifying novel and potent Nrf2 activators by using the AREc32 cell line to detect ARE activation by small molecules will lead to the identification and development of probes to study protective pathways in multiple tissues. These specific probes are essential to study the ARE pathway, and eventually to determine whether this pathway does activate genes that could protect against a host of diseases, including cardiovascular diseases, obesity, diabetes, Alzheimer's, and Parkinson's disease.
This project's aim is to identify novel and potent Nrf2 activators by using the AREc32 cell line to detect ARE activation by small molecules, which will lead to the identification and development of probes to study the ARE pathway. Cytotoxic compounds are flagged as active, and inactivity is desired in this assay.
NIH Chemical Genomics Center [NCGC]
NIH Molecular Libraries Probe Centers Network [MLPCN]
Assay Submitter (PI): Curtis Klaassen, University of Kansas Medical Center
Cell viability after compound treatment was measured using a luciferase-coupled ATP quantitation assay (CellTiter-Glo, Promega) in AREc32_fluc cells. The change of intracellular ATP content indicates the number of metabolically competent cells after compound treatment. AREc32_fluc cells were harvested from T225 flask and resuspended in phenol red free OPTI-MEM medium with 5% FBS. Then 5 microL of 200,000 cells/ml resuspended cells was dispensed into each well of white, solid bottom, 1536-well tissue culture-treated plates using a Multidrop Combi dispenser. After overnight culture at 37 degrees C with 5% CO2, a total of 23 nL of compounds at 7 selected concentrations from the cherry pick or positive control (40 uM stock of CDDO-IM and 2 mM of tBHQ) in DMSO was transferred to each well of the assay plate using a pintool (Kalypsys, San Diego, CA), and the plates were further incubated at 37 degrees C with 5% CO2 for 24 hours. After that, 4 microL of CellTilter-GloTM luminescent substrate mix (Promega) was added to each well. The plate was incubated at room temperature for 30 minutes. The plates were measured on a ViewLux plate reader (PerkinElmer) with clear filter.
Potency is read from the fitted curve at half-maximal effect.

Row | Structure (SMILES) | activity change, negative = cytotoxicity | Potency
1 | COc1ccc([N+](=O)[O-])cc1C1NN=C(c2ccccc2O)S1 (configuration not stated) | -3.67% (inactive) | 
2 | Clc1cccc(Cc2c(-c3ccco3)nc3c4ccccc4ccn23)c1 | -6.06% (inactive) | 
3 | Cc1sc2c(c1C)C(=O)NC(c1ccccc1F)N2 (configuration not stated) | 5.03% (inactive) | 
4 | O=c1cc(-c2ccccc2Cl)oc2c(Br)ccc(O)c12 | -1.03% (inactive) | 
5 | Cc1ccc(N=C2NC(=O)S/C2=C\c2ccco2)cc1 | -1.78% (inactive) | 
6 | O=C(N/N=C\c1ccco1)Nc1cccc(Cl)c1 | -10.8% (inactive) | 
7 | O=C(Nc1cccc([N+](=O)[O-])c1)c1[nH]ncc1Cl | -11.2% (inactive) | 
8 | O=C(Oc1cccc(-c2cnc3ccccc3n2)c1)c1ccco1 | -1.91% (inactive) | 
9 | S=c1[nH]nc(-c2ccco2)n1/N=C/c1cccc(Cl)c1Cl | 3.26% (inactive) | 
10 | COc1ccccc1NC(=O)/C=C\c1ccco1 | 2.45% (inactive) | 
11 | COc1ccc2[nH]c3c(NCc4ccco4)ncnc3c2c1 | -2.65% (inactive) | 
12 | Cc1ccc(-c2nc3cccnc3s2)cc1NC(=O)c1ccco1 | -5.81% (inactive) | 
13 | O=C(Nc1ccccc1)N1CCn2c1nc1ccccc12 | 2.76% (inactive) | 
14 | Cn1c(/N=C(\N)c2ccccc2)nc2ccccc21 | -3.63% (inactive) | 
15 | O=c1[nH]c(/C=C/c2ccccc2[N+](=O)[O-])nc2ccccc12 | 0.48% (inactive) | 
16 | CCOc1ccccc1NC(=S)NC(=O)c1ccco1 | -1.64% (inactive) | 
17 | CCOC(=O)c1ccccc1N/C=C/C(=O)c1ccccc1 | 1.71% (inactive) | 
18 | N#C/C(=C1/C(=O)Nc2ccc(Br)cc21)c1ccccn1 | 1.23% (inactive) | 
19 | Brc1ccc(-c2csc(N/N=C/c3ccco3)n2)cc1 | 8.79% (inactive) | 
20 | Cc1ccc(-c2cc(C(F)(F)F)c(C#N)c(SCCC#N)n2)o1 | 6.99% (inactive) | 
21 | Clc1ccccc1NN=Cc1ccccn1 | 1.21% (inactive) | 
22 | O=C(Nc1cc2nn(-c3ccccc3)nc2cc1Cl)c1ccco1 | 5.66% (inactive) | 
23 | CNc1ccccc(C(=O)/C=C/c2ccccc2OC)c1=O | 0.226% (inactive) | 
24 | CC(C)Nc1ccc(-c2nc(-c3ccco3)no2)cc1[N+](=O)[O-] | 10.1% (inactive) | 
25 | O=C1C(Cl)=C(N2CCN(c3ccccc3[N+](=O)[O-])CC2)C(=O)c2ccccc21 |  | 18.4 µM (active)
26 | O=[N+]([O-])c1ccc(/C=[N+](\[O-])[C@@H]2CCCC[C@@H]2/[N+]([O-])=C/c2ccc([N+](=O)[O-])o2)o1 |  | 18.4 µM (active)

Row | Structure (SMILES) | activity change, negative = cytotoxicity | Potency
27 | Brc1cc(Br)c2nc(-c3cccs3)ccc2c1 | 5.71% (inactive) | 
28 | O=C(CSc1ccccn1)N/N=C/c1ccccc1[N+](=O)[O-] | 2.77% (inactive) | 
29 | O=C(Cn1cnc2scc(-c3cccc([N+](=O)[O-])c3)c2c1=O)NCc1ccco1 | -1.79% (inactive) | 
30 | Cc1ccc(O)c(NC(=O)c2cccc(NC(=O)c3ccco3)c2)c1 | 2.1% (inactive) | 
31 | Clc1ccc(Br)cc1-c1nc(-c2ccncc2)no1 | 2.28% (inactive) | 
32 | CCOC(=O)c1ccccc1N/C=C/C(=O)c1cccs1 | -4.29% (inactive) | 
33 | COc1c(C(=O)Nc2nnc(C3CC3)s2)csc1Cl | 6.48% (inactive) | 
34 | COc1ccc2oc3cc(Cl)ccc3c(=O)c2c1 | -1.78% (inactive) | 
35 | COc1ccc(O)c(-c2cc(-c3ccccc3Cl)[nH]n2)c1 | -8.44% (inactive) | 
36 | Cn1c(N/N=C/c2cccs2)cc(=O)n(C)c1=O | 1.17% (inactive) | 
37 | N#Cc1c(-c2ccco2)cc(-c2ccc(F)cc2)nc1N | 8.67% (inactive) | 
38 | O=Cc1c(NCc2ccco2)nc2ccccn2c1=O | 7.6% (inactive) | 
39 | Cc1cccc(NC(=O)Nc2ccccc2[N+](=O)[O-])n1 | 5.2% (inactive) | 
40 | COc1ccccc1NC(=O)C(=O)Nc1ccccn1 | -2.4% (inactive) | 
41 | COc1ccccc1C=Cc1ccnc2ccccc12 | 1.67% (inactive) | 
42 | CCOC(=O)COn1c(=O)c(-c2ccco2)[n+]([O-])c2ccccc21 | 5.99% (inactive) | 
43 | O=C(/C=C/c1ccco1)Nc1cccc(S(=O)(=O)N2CCOCC2)c1 | 6.93% (inactive) | 
44 | O=C(/C=C/c1ccc2c(c1)OCO2)c1ccc(O)cc1O | -2.12% (inactive) | 
45 | O=C(c1nn2c(C(F)(F)F)cc(-c3ccco3)nc2c1Br)N1CCCc2ccccc21 | -15% (inactive) | 
46 | O=C(Nc1cc(-c2nc3cc(Cl)ccc3o2)ccc1Cl)c1ccco1 | 2.73% (inactive) | 
47 | O=C(Nc1ccccc1C(=O)NCCc1ccccc1)c1ccco1 | 5.2% (inactive) | 
48 | Cc1ccc(C)c(/C=N/Nc2ccccn2)c1 | 9.8% (inactive) | 
49 | COC(=O)C1=C(C)NC(=O)/C1=C\c1ccco1 | -7.1% (inactive) | 
50 | O=C1Nc2ccccc2SC1=Cc1ccccc1 | 1.37% (inactive) | 
51 | CS(=O)(=O)Nc1ccc(C(=O)Nc2cccc([N+](=O)[O-])c2)cc1 | -7.34% (inactive) | 
52 | O=[N+]([O-])c1ccc(SCc2ccco2)cc1N1CCOCC1 | -8.19% (inactive) | 

Row | Structure (SMILES) | activity change, negative = cytotoxicity | Potency
53 | COC(=O)c1sccc1NC(=O)c1cccc(OC)c1 | -4.2% (inactive) | 
54 | O=C(c1ccccc1)[C@@H]1[C@@H]2C(=O)N(c3ccc(F)cc3)C(=O)[C@@H]2C2CCCN21 (some centres not stated) | 4.57% (inactive) | 
55 | c1ccc2c(c1)nnn2-c1ncnc2sccc12 | 3.73% (inactive) | 
56 | O=C1C(=Cc2ccccc2[N+](=O)[O-])Cc2ccccc21 | -13.3% (inactive) | 
57 | O=C(/C=C/c1ccccc1Cl)Nc1nc(-c2cccs2)ns1 | -0.488% (inactive) | 
58 | O=C(N=Nc1c(O)[nH]c2ccc(Br)cc12)c1ccco1 | -0.259% (inactive) | 
59 | C(=Cc1cnnc2ccccc12)c1ccccc1 | -3.58% (inactive) | 
60 | OCC1OC(n2cnc3c(NCc4ccccc4O)ncnc32)C(O)C1O (configuration not stated) |  | 5.17 µM (active)
61 | N#Cc1cnc2cc(-c3ccccc3)nn2c1N | 9.63% (inactive) | 
62 | Cc1ccc2ccc(C3C(=O)c4ccccc4C3=O)nc2c1 | 3.2% (inactive) | 
63 | O=c1[nH]c(SCc2cccc([N+](=O)[O-])c2)nc2[nH]ncc12 | 0.58% (inactive) | 
64 | O=C(Nc1ccccn1)Nc1ccccc1Cl | 6.29% (inactive) | 
65 | c1ccc(-c2cc3c(-n4cccc4)ncnc3o2)cc1 | 0.0297% (inactive) | 
66 | Cn1cnnc1Sc1ccc(/C=C/C(=O)c2ccc(O)cc2)cc1[N+](=O)[O-] | -12.4% (inactive) | 
67 | Cn1c(SCC(=O)N/N=C/C=C\c2ccco2)nc2ccccc21 | 2.39% (inactive) | 
68 | O=c1[nH]c(O)c(/C=C2\C=Nc3ccc(Br)cc32)[nH]1 | 8.92% (inactive) | 
69 | O=C(Nc1nc2ccc(F)cc2s1)c1ccc([N+](=O)[O-])o1 | -20.4% (inactive) | 
70 | CCCn1c(-c2cccs2)nc2nc3ccccc3nc21 | 5.71% (inactive) | 
71 | NC(=O)c1oc2ccccc2c1NC(=O)c1ccccc1 | 1.78% (inactive) | 
72 | CC(C)CCn1c(O)c(N=Nc2ccccn2)c2ccccc21 | 5.08% (inactive) | 
73 | Clc1nc(-c2ccccc2)cc(-c2ccccc2)n1 | 2.29% (inactive) | 
74 | O=C(NCc1ccco1)c1ccccc1-c1nc(-c2ccc(F)cc2)no1 | 2.78% (inactive) | 
75 | CCOC(=O)c1c(-c2ccco2)csc1NC(=O)CSc1nnc(N)s1 | -11.5% (inactive) | 
76 | O=C(NC(=S)Nc1cc([N+](=O)[O-])ccc1Cl)c1ccccc1 | 2.33% (inactive) | 
77 | O=C(NC(=S)Nc1cnc2ccccc2c1)c1ccccc1 | -0.119% (inactive) | 
